Experimental data reported in PubChem BioAssay (NCI).
About 83,000 compounds went through this panel and 20% of them were active in at least one assay; those are over-represented in the sample as a whole.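 Values shown are percent growth following 48 h exposure of cells in 96-well plates to a single concentration of compound; below 10 was considered active.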 A number with no mark means an inactive call. Activity calls are given as the source filed them.

system: A549/ATCC NSCLC; assay: NCI-60 one-dose screen, 48 h (100 = growth as untreated, 0 = no growth, -100 = all killed); settings: 10 µM

**Q.** With `CC1=C(COCCOC(=O)c2ccc(S(=O)(=O)F)cc2)C2=C(C)C3(CC3)[C@@](C)(O)C(=O)C2=C1` as the compound, how does the growth read?
**A.** 4.56% (active)

**Q.** `CC[C@]12C=CCN3CC[C@@]4(c5ccc(OC)cc5N(C)[C@H]4[C@@](O)(C(=O)OC)[C@@H]1OC(=O)CCCC[P+](c1ccc(OC)cc1)(c1ccc(OC)cc1)c1ccc(OC)cc1)[C@@H]32` was tested. Which growth did it give?
**A.** -83.7% (active)

**Q.** How did the growth turn out when `CC1=C(CCC=NNC(N)=O)C2=C(C)C3(CC3)[C@@](C)(O)C(=O)C2=C1` was run?
**A.** -28.6% (active)

**Q.** Which growth does the source give for `CC[C@@]12CC(C(=O)OC)=C3Nc4cc5c(cc4[C@@]34CCN(C[C@H]3O[C@H]31)[C@@H]24)[C@@H]1[C@H](O5)[C@@H](O)[C@@]2(CC)CC(C(=O)OC)=C3Nc4cc(OC)ccc4[C@@]34CCN1[C@@H]24` here?
**A.** 25.7%

**Q.** `CCOP(=O)(CC(F)(F)C(F)(F)F)OCC` was tested. Which growth did it give?
**A.** 76.2%

**Q.** How did the growth turn out when `CC1=C2C(=C[C@@](C)(COP(=O)(Oc3ccccc3)Oc3ccccc3)[C@@H]2O)C(=O)[C@@](C)(O)C12CC2` was run?
**A.** -53.9% (active)

**Q.** For `CC(=O)Oc1ccccc1C(=O)NC([Se])=NC1CCCCC1`, which growth is on record?
**A.** 20.4%

**Q.** `C[C@H]1[C@H](OC(=O)CCC(=O)N(CCCc2cn(-c3ccc(CN4CCOCC4)cc3)nn2)CCNc2ccnc3cc(Cl)ccc23)O[C@@H]2OC3(C)CC[C@H]4[C@H](C)CC[C@@H]1[C@@]24OO3` was tested. Which growth did it give?
**A.** 36%

**Q.** For `O=C(/C=C/c1ccc(Cl)cc1)c1nc2ccccc2n1Cc1ccc(F)cc1`, which growth is on record?
**A.** 44.7%

**Q.** How did the growth turn out when `CC1=C(CCC=O)C2=C(C)C3(CC3)[C@@](C)(O)C(=O)C2=C1` was run?
**A.** -2.03% (active)

**Q.** For `O=C(NC([Se])=NC1CCCCC1)c1ccc2c(c1)OCO2`, which growth is on record?
**A.** 26.8%

**Q.** With `C[C@H]1[C@H](OC(=O)CCC(=O)N(CCCc2cn(-c3ccc(C#N)cc3)nn2)CCNc2ccnc3cc(Cl)ccc23)O[C@@H]2OC3(C)CC[C@H]4[C@H](C)CC[C@@H]1[C@@]24OO3` as the compound, how does the growth read?
**A.** 51.5%

**Q.** How did the growth turn out when `C[C@H]1[C@@H](Oc2ccc(-c3cn(-c4ccnc5cc(Cl)ccc45)nn3)cc2)O[C@@H]2OC3(C)CC[C@H]4[C@H](C)CC[C@@H]1[C@@]24OO3` was run?
**A.** 35.2%

**Q.** How did the growth turn out when `COc1ccc(/C=C/C(=O)c2nc3ccccc3n2Cc2ccc(Br)cc2)cc1` was run?
**A.** 74.6%

**Q.** `COC(=O)CCn1c(-c2ccc(-n3cc(-c4ccc(O[C@H]5O[C@@H]6OC7(C)CC[C@H]8[C@H](C)CC[C@@H]([C@H]5C)[C@@]68OO7)cc4)nn3)cc2)nc2ccccc21` was tested. Which growth did it give?
**A.** 30.9%

**Q.** How did the growth turn out when `C[C@H]1[C@H](OC(=O)CCC(=O)N(CCCc2cn(-c3ccc([N+](=O)[O-])cc3)nn2)CCNc2ccnc3cc(Cl)ccc23)O[C@@H]2OC3(C)CC[C@H]4[C@H](C)CC[C@@H]1[C@@]24OO3` was run?
**A.** 52.6%
